Rows were chosen to be rich in hits. Some 0.81% of all compounds tested hit in one or more screens of this group.
C-LANA FP: inhibitors of KSHV LANA C-terminal domain DNA binding; 340,000 compounds, 0.078% hits; AID 504423; MBP-C-LANA/FAM-LBS DNA binding, fluorescence polarization; inhibition, % at 9 µM;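 active = highest replicate inhibition at or above 60% at 9 µM, even if other replicates fall short; inactive = all replicates below 60% inhibition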;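 also: 0% = neutral control wells and 100% = 4 µM acridine orange control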
RTF Ca sens inh: cardiac RTF calcium desensitization; AID 493244; inhibition, % at 7.15 µM; 340,000 compounds, 0.12% hits; IANBD-labeled cardiac RTF, Ca2+ fluorescence; P19429+P45379;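 active = inhibition above the mean inhibition of all tested compounds plus 3 SD, cut at about 17% in these data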;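 also: assay run at fixed EC70 calcium of 1.6 mM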
Keap1 Nrf2 FP: Keap1-Nrf2 (human) interaction inhibition. Q14145. Keap1 Kelch-Nrf2 peptide fluorescence polarization, 1536-well. inhibition, % at 9.4 µM. 340,000 compounds, 0.15% hits. AID 504523; in the data active = inhibition above about 12%;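 also: human Keap1 Kelch domain with fluorescein labeled Nrf2 9mer peptide probe; 0% = neutral control wells and 100% = peptide positive control; higher means more block of Keap1 binding to Nrf2 peptide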
IDE cell inh: inhibits human insulin-degrading enzyme in HEK cells; P14735; 320,000 compounds, 0.41% hits; AID 434962; FAbetaB cleavage, fluorescence polarization; inhibition, % at 5.59 µM;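 active = percent inhibition above the average of all tested compounds plus 3 SD, set per screening campaign, cut at about 16% in these data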;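 also: IDE supplied by intact live HEK cells; FP after avidin binding of uncleaved biotin substrate so inhibition keeps polarization high; 0% = DMSO wells and 100% = 60 µM reference IDE inhibitor Ii1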
Target sequence (P14735 whole entry, looked up): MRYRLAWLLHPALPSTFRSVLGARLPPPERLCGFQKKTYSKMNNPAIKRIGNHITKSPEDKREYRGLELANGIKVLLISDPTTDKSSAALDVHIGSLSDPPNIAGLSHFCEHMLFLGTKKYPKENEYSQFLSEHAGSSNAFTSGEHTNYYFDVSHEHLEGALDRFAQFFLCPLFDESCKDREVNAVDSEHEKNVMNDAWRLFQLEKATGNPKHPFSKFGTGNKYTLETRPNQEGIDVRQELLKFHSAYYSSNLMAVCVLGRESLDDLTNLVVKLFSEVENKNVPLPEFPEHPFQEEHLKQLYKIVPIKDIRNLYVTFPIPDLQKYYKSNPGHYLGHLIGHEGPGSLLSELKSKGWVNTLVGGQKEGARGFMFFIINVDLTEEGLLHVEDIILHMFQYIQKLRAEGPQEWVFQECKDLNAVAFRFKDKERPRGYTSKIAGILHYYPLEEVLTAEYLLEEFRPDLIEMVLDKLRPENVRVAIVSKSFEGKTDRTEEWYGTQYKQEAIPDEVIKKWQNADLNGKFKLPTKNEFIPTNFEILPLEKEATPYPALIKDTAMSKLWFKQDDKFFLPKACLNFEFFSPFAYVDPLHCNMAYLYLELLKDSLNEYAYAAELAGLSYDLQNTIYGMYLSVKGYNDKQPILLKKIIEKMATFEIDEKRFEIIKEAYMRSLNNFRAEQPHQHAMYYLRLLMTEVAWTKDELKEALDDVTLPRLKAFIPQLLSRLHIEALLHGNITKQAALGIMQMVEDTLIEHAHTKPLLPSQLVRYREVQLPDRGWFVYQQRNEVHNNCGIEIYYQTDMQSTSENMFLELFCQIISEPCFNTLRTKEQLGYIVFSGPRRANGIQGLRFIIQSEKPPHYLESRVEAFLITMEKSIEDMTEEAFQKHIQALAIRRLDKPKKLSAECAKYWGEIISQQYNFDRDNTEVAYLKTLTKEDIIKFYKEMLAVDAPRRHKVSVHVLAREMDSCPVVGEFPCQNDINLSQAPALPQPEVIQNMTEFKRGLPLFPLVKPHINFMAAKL
IDE act: boosts human insulin-degrading enzyme activity in HEK cells | P14735 | 340,000 compounds, 0.073% hits | activation, % at 5.96 µM | FAbeta-B cleavage, fluorescence polarization; 0% vehicle, 100% cell-free pure enzyme wells;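 active = activation above the mean of all tested compounds plus 3 SD, set per screening campaign, cut at about 17% in these data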
RTF Ca sens act: cardiac RTF calcium sensitization | AID 493008 | activation, % at 7.2 µM | IANBD-labeled TnC RTF fluorescence at EC20 calcium; 0% EC20 calcium, 100% full calcium | 340,000 compounds, 0.24% hits;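 active = activation above the mean over all tested compounds plus 3 SD, cut at about 30% in these data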;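 also: rise in fluorescence read as greater calcium sensitivity of cardiac thin filaments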
The depositor's hits bear a star; x = not tested or not shown.

SMILES | C-LANA FP | RTF Ca sens inh | Keap1 Nrf2 FP | IDE cell inh | IDE act | RTF Ca sens act
O=c1ccc2[n+]([O-])c3ccc(O)cc3oc-2c1 | 50.1 | -7.1 | 101.3* | x | 9.4 | -0.9
CCOC(=O)N1CCN(CCC(=O)Nc2ccc(F)c(F)c2)CC1 | -0.6 | -2.8 | -1.7 | -0.9 | -1.5 | 2.0
Fc1ccc(Br)cc1C1C=C(c2ccc(Br)s2)Nc2ncnn21 (stereo not drawn) | 1.1 | -69.3 | -2.6 | 16.0 | -19.0 | 72.9*
O=C(NCCc1ccc(F)cc1)c1cccc2c1C(=O)c1ccc(N3CCC(Cc4ccccc4)CC3)cc1S2(=O)=O | 14.3 | -178.5 | -5.8 | 8.1 | -7.4 | 117.0*
COc1ccccc1C/C(N)=N/OC(=O)COc1cccc(C)c1C | -1.6 | 19.3* | -1.8 | -1.0 | -0.7 | -2.9
COc1ccc(S(=O)(=O)N(C(C)=O)c2ccc3oc(=O)sc3c2)cc1 | -0.5 | -6.0 | -4.4 | 24.9* | -18.6 | 5.7
CC(C)OCCCNc1ncnc2c1[nH]c1ccccc12 | -1.8 | 0.5 | -5.7 | 13.3 | -36.8 | 0.1
NC(=O)Cn1cc(/C=N\NS(=O)(=O)c2ccc(Cl)cc2)c2ccccc21 | -1.2 | -2.1 | -0.7 | -8.8 | 24.3* | -5.1
COc1ccc(/C=C2\OC(=S)N(C)C2=O)cc1 | 2.0 | -3.6 | 1.1 | 0.3 | 5.5 | -2.0
COc1cc(OC)c(NC(=O)c2cc3ccccc3cc2O)cc1Cl | 2.6 | 2.7 | -0.7 | x | 2.3 | 31.6*
O=C(/C=C/c1cc[n+](CC(=O)c2ccc3cccc4c3c2CC4)cc1)c1ccc2cccc3c2c1CC3 | -2.0 | 17.5* | 6.6 | 6.0 | 2.3 | -22.6
OC(CNCCC1C=Nc2ccccc21)Cn1c2ccc(Cl)cc2c2cc(Cl)ccc21 (stereo not drawn) | 1.3 | 7.0 | -1.0 | -7.2 | 19.4* | -25.2
CN1C(=O)C(C)(C)c2cc(S(=O)(=O)NCC(=O)NCc3ccccc3)ccc21 | 0.5 | -1.5 | -0.1 | 3.7 | 1.5 | 2.0
O=C(NCCO)c1ccc2nc(-c3ccco3)c(-c3ccco3)nc2c1 | 34.2 | 3.0 | -3.3 | -8.5 | -3.2 | -11.1
Cc1ccc(S(=O)(=O)N2CCOCC2)cc1C(=O)Nc1ccc(-c2cn3ccsc3n2)cc1 | 1.3 | -5.9 | 0.6 | 19.9* | -14.7 | 10.5
O=C(COC(=O)c1ccccn1)Nc1ccc2c(c1)OCCO2 | -0.3 | -2.6 | 1.5 | -1.6 | 2.1 | -1.7
O=C(O)CN1C(=O)/C(=C/c2ccc(SCc3ccccc3)o2)SC1=S | -33.5 | -44.7 | -145.9 | x | -12.3 | 35.2*
CN(CCC#N)C(=O)COC(=O)c1c2c(nc3ccccc13)/C(=C\c1ccco1)CC2 | 4.1 | -1.3 | -2.1 | x | -7.9 | 1.8
C=CC[n+]1c(/C=C2\C=Cc3cc(C)ccc3N2CC)ccc2ccccc21 | -14.1 | -4.6 | -6.7 | 6.1 | 0.4 | -5.1
N#Cc1c(SCC(=O)Nc2ccc(C(F)(F)F)cc2)sc2c(O)cc(=O)[nH]c12 | 0.9 | -4.3 | -3.6 | 4.7 | -3.1 | 0.9
Cc1ccc(CCNC(=O)CSCc2ccc(F)cc2)cc1 | 1.0 | -11.2 | 5.0 | 3.7 | 6.4 | 4.1
O=C(NCCN1CCOCC1)c1ccccc1[N+](=O)[O-] | -1.0 | 5.7 | -4.0 | -1.1 | -1.4 | 1.6
COc1ccc(N(C)S(=O)(=O)c2cccc(C(=O)NC3=NCCS3)c2)cc1 | -1.9 | -1.6 | 2.0 | -3.2 | 3.2 | -5.9
CCc1nnc(NC(=O)C(=O)NCCOC(=O)c2ccccc2)s1 | 1.1 | -11.0 | -2.1 | -1.7 | -1.6 | -6.3
COCCn1c(=NC(=O)/C=C/c2ccccc2)sc2cc(NC(C)=O)ccc21 | -1.4 | -34.9 | -0.2 | -1.3 | 2.0 | 33.4*
SMILES | C-LANA FP | RTF Ca sens inh | Keap1 Nrf2 FP | IDE cell inh | IDE act | RTF Ca sens act
COc1cc(/C=C(\C#N)c2nc3c(s2)CCCC3)ccc1O | x | x | x | 145.6* | x | x
COc1ccccc1N1CCN(S(=O)(=O)c2ccc3nc(-c4ccccc4)[nH]c3c2)CC1 | 1.2 | -1.7 | -1.9 | 31.9* | -24.5 | -1.1
CCCCCC(=O)Nc1cc(S(=O)(=O)O)cc2cc(S(=O)(=O)O)cc(O)c12 | 113.8* | 67.3* | -0.2 | x | 2.7 | -49.4
CC1CN(S(=O)(=O)c2ccc(C(=O)Nc3nncs3)cc2)CC(C)O1 (stereo not drawn) | -0.4 | 2.7 | 1.5 | 1.5 | 25.8* | -5.0
OCCCc1nc2n(n1)C(c1cccs1)C=C(c1ccccc1)N2 (stereo not drawn) | x | x | x | 78.3* | x | x
Cc1ccc(N=Nc2c(O)[nH]c3ccc(F)cc23)cc1 | 41.4 | -87.7 | -6.6 | 13.8 | -10.4 | 74.6*
CCN(CC)CCCNC(=S)N1CCN(c2nc(-c3ccc(F)cc3)cs2)CC1 | -1.5 | -4.6 | -6.6 | 4.4 | -12.4 | -0.4
NC(=O)NC(=O)COC(=O)c1cccc(NS(=O)(=O)/C=C/c2ccccc2)c1 | 2.1 | -4.2 | -2.2 | -0.2 | -3.8 | 38.1*
COc1ccc(NC(=O)c2cc([N+](=O)[O-])ccc2O)cc1 | -0.4 | -1.3 | 2.0 | 3.4 | 22.2* | 3.6
CCOc1ccc(NC(=O)CCN2C(=O)C3CCCCC3C2=O)cc1OCC (stereo not drawn) | 2.9 | -7.8 | 5.5 | 8.7 | 3.9 | -1.8
COc1ccc(C(=O)Nc2cc(C(C)=O)c(C)oc2=O)cc1 | -0.7 | -10.6 | -1.3 | 1.1 | 3.4 | 0.2
Cc1nc(C)c(C(=O)OC(C)C(=O)Nc2ccc(F)cc2)s1 (stereo not drawn) | 0.7 | -3.6 | 1.7 | 0.1 | 0.8 | -1.0
O=C(O)c1ccc(N=Nc2c(O)[nH]c3ccc(Br)cc23)cc1 | 0.9 | 0.5 | -5.0 | 3.1 | -2.8 | -2.6
COc1ccc(/C=C2\Oc3cc(OCC(=O)N4CCC(C(=O)O)CC4)ccc3C2=O)c(OC)c1OC | -0.1 | 0.9 | 0.5 | -14.9 | 23.3* | 7.1
COc1ccc(/C=N/NC(=O)C(O)(c2ccccc2)c2ccccc2)cc1OC | 0.3 | -3.7 | -3.1 | 0.0 | 7.7 | 4.0
CC1(C)C(=O)OC(C(=O)c2ccccc2)C2(CCCCC2)C1=O (stereo not drawn) | 1.5 | -7.3 | -1.1 | 1.6 | 0.0 | 0.1
O=C(/C=C/Nc1ccc(S(=O)(=O)Nc2ncccn2)cc1)c1cccs1 | 0.3 | -11.7 | -0.3 | 2.9 | -2.4 | -0.2
O=C(O)CCNc1cc(N2CCN(C(=O)c3ccco3)CC2)c2noc3c2c1C(=O)c1ccccc1-3 | -16.4 | -9.0 | -260.6 | 6.1 | -0.8 | 138.8*
N#C/C(=C\c1ccc(O)c(O)c1)C(=O)c1ccc(O)c(O)c1 | 68.9* | 2.4 | -22.7 | 4.2 | -1.6 | -10.9
C/C(=C\c1ccc2c(c1)OCO2)C1Nc2cccc3cccc(c23)N1 | 62.3* | 0.0 | 7.0 | -0.2 | -0.7 | -1.5
Cc1cccc(N2CCN(C(=O)Cc3ccc(-n4c(=O)[nH]c5ccsc5c4=O)cc3)CC2C)c1 (stereo not drawn) | 1.5 | -1.7 | 2.0 | 0.7 | 2.5 | -1.3
CCOC(=O)C(CCCCCCC(NC(C)=O)(C(=O)OCC)C(=O)OCC)(NC(C)=O)C(=O)OCC | 0.0 | 0.5 | -3.5 | 3.3 | 0.4 | 82.9*
CSc1nc(-c2ccccc2)cn1-c1ccc(NC(C)=O)cc1 | 0.9 | 2.6 | -3.4 | 6.9 | -3.3 | -5.8
